What all share (assay): HT-SELEX; high values mean tight binding
Holding throughout (details): protein: recombinant; vector His6-GST; dsDNA, one strand shown

One assay deals with T1, SALL4 ZFC4 WT (HT-SELEX) (Mus musculus, UniProt Q8BX22 870-940).
T1 sequence: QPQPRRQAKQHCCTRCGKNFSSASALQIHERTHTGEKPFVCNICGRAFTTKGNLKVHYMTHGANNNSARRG
The gist of the method:
(§1)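 Binding signal is expressed as fold change in each canonical k-mer's read fraction over the initial random library. To obtain it, 1 µg of purified recombinant mouse SALL4 zinc finger cluster 4 (residues 870–940) was incubated for 10 min at room temperature with library DNA (1.5 µg first cycle, 200 ng later cycles) in 100 µl of 10 mM Tris–HCl pH 7.5, 50 mM NaCl, poly(dI-dC) and DTT. Ni2+ bead-captured complexes went through washing, PCR amplification and reselection for up to 6 cycles, in triplicate, before MiSeq sequencing and scanning for 6-mers.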

In assay [1] the target is T2, SALL4 ZFC4 R900W (HT-SELEX) (Mus musculus, UniProt Q8BX22 870-940, R900W).
T2 sequence: T1 sequence with R31W
Put shortly:
as §1

Assay [2] concerns the target T3, SALL4 ZFC4 G921D (HT-SELEX) (Mus musculus, UniProt Q8BX22 870-940, G921D).
T3 sequence: T1 sequence with G52D
The gist of the method:
as §1

Residue numbers refer to the chain shown, from its start.

On to ATTAAG, for which the binding signal in the assay with SALL4 ZFC4 WT (HT-SELEX) came to 2.1 ± 0.107 fold-change vs cycle 0; in assay [1], 2.09 ± 0.139 fold-change vs cycle 0; in assay [2], 1.82 ± 0.22 fold-change vs cycle 0.
The matching figures for TAGTGA: 1.4 ± 0.0384 fold-change vs cycle 0, 1.53 ± 0.027 fold-change vs cycle 0 and 1.43 ± 0.107 fold-change vs cycle 0.
In the case of TAACAA, the binding signal with SALL4 ZFC4 WT (HT-SELEX) came out at 2.11 ± 0.116 fold-change vs cycle 0; in assay [1] it was 2.02 ± 0.138 fold-change vs cycle 0; in assay [2], 1.81 ± 0.153 fold-change vs cycle 0.
In the same order, the values of CGATTA are 1.16 ± 0.0473 fold-change vs cycle 0, 1.17 ± 0.0726 fold-change vs cycle 0 and 1.18 ± 0.023 fold-change vs cycle 0.
In the same order, the values of TATTAA are 5.02 ± 0.457 fold-change vs cycle 0, 2.69 ± 0.232 fold-change vs cycle 0 and 2.25 ± 0.285 fold-change vs cycle 0.
In the same order, the values of ATCGAC are 0.576 ± 0.0406 fold-change vs cycle 0, 0.632 ± 0.033 fold-change vs cycle 0 and 0.759 ± 0.0482 fold-change vs cycle 0.
As to GTGACA, the binding signal was determined as 0.691 ± 0.0164 fold-change vs cycle 0 with SALL4 ZFC4 WT (HT-SELEX), 0.813 ± 0.0124 fold-change vs cycle 0 in assay [1] and 0.852 ± 0.0256 fold-change vs cycle 0 in assay [2].
For CCATAG, the values for the binding signal (in the assay with SALL4 ZFC4 WT (HT-SELEX); in assay [1]; in assay [2]) were 0.841 ± 0.0326 fold-change vs cycle 0, 0.91 ± 0.0505 fold-change vs cycle 0 and 0.94 ± 0.039 fold-change vs cycle 0, respectively.
In the same order, the values of AACTGT are 1.31 ± 0.0453 fold-change vs cycle 0, 1.39 ± 0.0174 fold-change vs cycle 0 and 1.34 ± 0.0563 fold-change vs cycle 0.
In the same order, the values of AGCTAT are 1.19 ± 0.0625 fold-change vs cycle 0, 1.26 ± 0.0563 fold-change vs cycle 0 and 1.27 ± 0.0842 fold-change vs cycle 0.
In the same order, the values of ATCTAG are 1.35 ± 0.0842 fold-change vs cycle 0, 1.48 ± 0.0373 fold-change vs cycle 0 and 1.41 ± 0.108 fold-change vs cycle 0.
Regarding ATACCC, the results for the binding signal (in the assay with SALL4 ZFC4 WT (HT-SELEX); in assay [1]; in assay [2]) were 0.85 ± 0.0409 fold-change vs cycle 0, 0.935 ± 0.04 fold-change vs cycle 0 and 0.962 ± 0.0418 fold-change vs cycle 0, respectively.
In the same order, the values of AAACCC are 0.691 ± 0.0592 fold-change vs cycle 0, 0.77 ± 0.0294 fold-change vs cycle 0 and 0.845 ± 0.0633 fold-change vs cycle 0.
The matching figures for GTACAA: 1.14 ± 0.0399 fold-change vs cycle 0, 1.26 ± 0.0443 fold-change vs cycle 0 and 1.22 ± 0.0489 fold-change vs cycle 0.
In the same order, the values of TAGGCA are 0.578 ± 0.0216 fold-change vs cycle 0, 0.648 ± 0.0255 fold-change vs cycle 0 and 0.751 ± 0.038 fold-change vs cycle 0.
Turning to ATGTCC, the binding signal with SALL4 ZFC4 WT (HT-SELEX) stood at 0.723 ± 0.0385 fold-change vs cycle 0; in assay [1] it was 0.831 ± 0.0392 fold-change vs cycle 0; in assay [2] it was 0.904 ± 0.0203 fold-change vs cycle 0.
The matching figures for ACAAAG: 1.19 ± 0.0417 fold-change vs cycle 0, 1.36 ± 0.0499 fold-change vs cycle 0 and 1.3 ± 0.0198 fold-change vs cycle 0.
The matching figures for CTTCTC: 0.952 ± 0.0502 fold-change vs cycle 0, 1.11 ± 0.0917 fold-change vs cycle 0 and 1.07 ± 0.0618 fold-change vs cycle 0.
Consider ACTGAC, for which the binding signal with SALL4 ZFC4 WT (HT-SELEX) came out at 0.782 ± 0.026 fold-change vs cycle 0; in assay [1], 0.909 ± 0.0341 fold-change vs cycle 0; in assay [2], 0.934 ± 0.016 fold-change vs cycle 0.
For the sequence AAAAGG, the binding signal with SALL4 ZFC4 WT (HT-SELEX) was 1.08 ± 0.0719 fold-change vs cycle 0; in assay [1], 1.25 ± 0.064 fold-change vs cycle 0; in assay [2] it was 1.18 ± 0.0579 fold-change vs cycle 0.
Turning to CATTTC, the binding signal was 1.25 ± 0.0444 fold-change vs cycle 0 with SALL4 ZFC4 WT (HT-SELEX), 1.26 ± 0.0656 fold-change vs cycle 0 in assay [1] and 1.23 ± 0.0622 fold-change vs cycle 0 in assay [2].
In the same order, the values of CAGTAG are 0.806 ± 0.0679 fold-change vs cycle 0, 0.908 ± 0.0926 fold-change vs cycle 0 and 0.954 ± 0.0684 fold-change vs cycle 0.
The matching figures for GGGGTA: 0.484 ± 0.0383 fold-change vs cycle 0, 0.541 ± 0.0115 fold-change vs cycle 0 and 0.611 ± 0.0687 fold-change vs cycle 0.
In the same order, the values of ATGCTC are 0.663 ± 0.0343 fold-change vs cycle 0, 0.754 ± 0.0376 fold-change vs cycle 0 and 0.845 ± 0.0337 fold-change vs cycle 0.
On to GTTTAA, for which the figures for the binding signal (in the assay with SALL4 ZFC4 WT (HT-SELEX); in assay [1]; in assay [2]) were 1.69 ± 0.0773 fold-change vs cycle 0, 1.79 ± 0.0911 fold-change vs cycle 0 and 1.63 ± 0.153 fold-change vs cycle 0, respectively.
The matching figures for AATCGA: 1.08 ± 0.05 fold-change vs cycle 0, 1.14 ± 0.0428 fold-change vs cycle 0 and 1.2 ± 0.0389 fold-change vs cycle 0.
In the same order, the values of GAAGAA are 1.38 ± 0.0779 fold-change vs cycle 0, 1.56 ± 0.142 fold-change vs cycle 0 and 1.41 ± 0.156 fold-change vs cycle 0.
In the same order, the values of GATTAA are 2.07 ± 0.127 fold-change vs cycle 0, 1.99 ± 0.123 fold-change vs cycle 0 and 1.77 ± 0.188 fold-change vs cycle 0.
Take ACTGGA: the values for the binding signal (with SALL4 ZFC4 WT (HT-SELEX); in assay [1]; in assay [2]) were 0.84 ± 0.022 fold-change vs cycle 0, 0.993 ± 0.0196 fold-change vs cycle 0 and 1.01 ± 0.0605 fold-change vs cycle 0, respectively.
In the same order, the values of TTATAA are 4.21 ± 0.59 fold-change vs cycle 0, 2.77 ± 0.289 fold-change vs cycle 0 and 2.3 ± 0.394 fold-change vs cycle 0.

These data come from paper PMC9838217, “Structure of SALL4 zinc finger domain reveals link between AT-rich DNA binding and Okihiro syndrome”.
